Screens deposited in PubChem by Broad Institute.
An excerpt weighted towards active compounds, which were near 6.8% of everything screened.
Pf Dd2 growth: inhibitors of Plasmodium falciparum Dd2 growth. 94,000 compounds, 2.3% hits. AID 1159554. activity change, % at 10 µM. P. falciparum Dd2 growth, SYBR Green, 72 h; active compounds read low; in the data active = activity change below about -80%; inconclusive = no clear call, values can overlap the other calls
C diff growth: C. difficile growth inhibition. Clostridium difficile clinical isolate growth, OD600, 24 h; active compounds read low. growth activity, negative = inhibition, % at 16 µg/mL (by protocol). 86,000 compounds, 0.25% hits;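 active = mean growth activity at or below -80% and every replicate also at or below -80%; inconclusive = mean at or below -80% but some replicate above -80%; inactive = mean growth activity above -80%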;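 also: 0% = DMSO wells and -100% = levofloxacin 16 µg/mL wells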
T cruzi growth-1: T. cruzi proliferation inhibition | 77,000 compounds, 5.9% hits | AID 624255 | T. cruzi beta-gal in NIH3T3, GalScreen luminescence, 90 h | inhibition, % at 8.34 µM;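 active = mean inhibition above about 93%, with at least 55% of replicates each passing it, limit read from the data, passing the limit was not always enough; inconclusive = only one of those two conditions holds; inactive = neither condition holds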
T cruzi growth-2: inhibitors of T. cruzi proliferation. 5,600 compounds, 72% hits. AID 651739. shares compounds with T cruzi growth-1. inhibition, % at 8.35 µM. T. cruzi beta-gal in NIH3T3, GalScreen luminescence, 90 h;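 active = mean replicate inhibition above about 95% and at least 55% of replicates individually reaching it, limit read from the data; inconclusive = only one of the two criteria is met; inactive = neither criterion is met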
T cruzi growth-3: blocks T. cruzi growth in NIH3T3 host cells | shares compounds with T cruzi growth-1 | T. cruzi beta-gal in NIH3T3, GalScreen luminescence, 90 h | inhibition, % at 2.09 µM | 5,600 compounds, 21% hits;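 active = mean inhibition above about 95%, with at least 55% of replicates also reaching it, limit read from the data; inconclusive = meets just one of the two conditions; inactive = meets neither condition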;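 also: plate controls were neutral control median for no effect and positive control median for full effect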
3T3 cytotox: cytotoxicity in mouse NIH/3T3 fibroblasts; shares compounds with T cruzi growth-1; NIH/3T3 viability, CellTiter-Glo ATP luminescence, 90 h; cytotoxicity (signal decrease), % at 8.35 µM; 5,600 compounds, 14% hits;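 active = mean signal decrease across replicates above about 35% based on untreated-well scatter, with enough replicates individually passing, limit read from the data; inconclusive = no rule stated though some were filed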;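 also: 0% = median of neutral control wells and 100% = median of positive control wells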
NIH3T3 tox 2: kills mouse NIH/3T3 fibroblasts. shares compounds with T cruzi growth-1. NIH/3T3 viability, CellTiter-Glo ATP luminescence, 90 h. inhibition, % at 24.9 µM. 5,600 compounds, 56% hits;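 active = mean loss of cell viability signal at or above a set limit, and enough replicates individually reaching it; inconclusive = meets only the mean limit or only the replicate share; inactive = meets neither condition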;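 also: 0% = median of neutral control wells and 100% = median of positive control wells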
The depositor's hits bear a star; ? = inconclusive; . = no result given.

SMILES | Pf Dd2 growth | C diff growth | T cruzi growth-1 | T cruzi growth-2 | T cruzi growth-3 | 3T3 cytotox | NIH3T3 tox 2
COc1ccc(NC(=O)Nc2ccc3c(c2)C(=O)N([C@H](C)CO)C[C@H](C)[C@H](CN(C)C(=O)Nc2ccc4c(c2)OCO4)OCCCC[C@@H](C)O3)cc1 | 16 | 10 | 6 | . | . | . | .
O=C(Nc1cc(F)ccc1F)N1CCCCN2[C@H](C1)[C@H](c1ccc(C3=CCCCC3)cc1)[C@@H]2CO | 6 | 11 | 78 | . | . | . | .
COc1ccc(S(=O)(=O)Nc2ccc3c(c2)C(=O)N([C@@H](C)CO)C[C@@H](C)[C@H](CN(C)S(=O)(=O)c2ccc(OC)cc2)OCCCC[C@H](C)O3)cc1 | -43 | -5 | 78 | . | . | . | .
CC(C)CC#Cc1ccc2c(c1)O[C@@H](CN(C)C(=O)Cc1cccnc1)[C@H](C)CN([C@H](C)CO)S2(=O)=O | -35 | -1 | . | . | . | . | .
C[C@@H]1CN([C@H](C)CO)C(=O)c2cc(NS(=O)(=O)c3ccc(Cl)cc3)ccc2O[C@@H](C)CCCCO[C@@H]1CN(C)Cc1ccc(C(F)(F)F)cc1 | -62 | 14 | 90 | . | . | . | .
C[C@@H](NC(=O)C[C@@H]1CC[C@H]2[C@@H](COC[C@H](O)CN2C(=O)Nc2cc(Cl)cc(Cl)c2)O1)c1ccccc1 | -2 | . | 100* | 104* | 91 | 30 | 52*
C[C@@H]1CN([C@@H](C)CO)C(=O)Cc2cc(NC(=O)CCCCCC(=O)Nc3ccccc3N)ccc2O[C@@H]1CN(C)Cc1ccc(Cl)c(Cl)c1 | -33 | 0 | 87 | . | . | . | .
CC(=O)N(C)C[C@@H]1Oc2cc(-c3cccnc3)ccc2S(=O)(=O)N([C@H](C)CO)C[C@@H]1C | 24 | . | -120 | . | . | . | .
COc1ccc2c3c([nH]c2c1)[C@@H](CO)N(C(=O)c1ccc(F)cc1)CC31CCN(C)CC1 | 56 | . | . | . | . | . | .
C[C@@H]1CN([C@@H](C)CO)C(=O)c2cc(C3=CCCCC3)cnc2O[C@H]1CN(C)C(=O)Cc1ccccc1 | -4 | -6 | ? | 75 | 55 | 32 | 64*
O=C(CN1CCOCC1)N1CCCCN2[C@H](CO)[C@@H](c3ccc(C#Cc4ccccc4F)cc3)[C@@H]2C1 | -43 | 2 | -3 | . | . | . | .
CCCC#Cc1ccc2c(c1)[C@@H]1[C@@H](CCN1S(=O)(=O)c1ccccc1F)[C@@H](CO)N2 | -64 | -4 | . | . | . | . | .
C[C@H](CO)N1C[C@H](C)[C@H](CN(C)Cc2cncnc2)Oc2cc(-c3ccncc3)ccc2S1(=O)=O | 13 | 3 | ? | 79 | 79 | 46* | 49*
CCCC#Cc1ccc2c(c1)O[C@H](CN(C)Cc1ccc3c(c1)OCO3)[C@@H](C)CN([C@H](C)CO)S2(=O)=O | . | 19 | 101* | 98* | 92 | 26 | 106*
C[C@H](CO)N1C[C@H](C)[C@@H](CN(C)Cc2ccc(Cl)c(Cl)c2)Oc2c(NC(=O)Nc3ccc(F)cc3)cccc2C1=O | -14 | . | 4 | . | . | . | .
COc1ccc2c3c([nH]c2c1)[C@@H](CO)N(C)CC31CN(S(=O)(=O)c2cn(C)cn2)C1 | 67 | -4 | . | . | . | . | .
COc1cccc(S(=O)(=O)N(C)C[C@@H]2Oc3cc(C4=CCCC4)ccc3S(=O)(=O)N([C@H](C)CO)C[C@@H]2C)c1 | -68 | 8 | 107* | 104* | 81 | 27 | 27*
O=C(C[C@H]1C[C@H]2c3cc(NC(=O)Nc4ccc(C(F)(F)F)cc4)ccc3O[C@H]2[C@H](CO)O1)NCCc1ccccc1 | -15 | 9 | 86 | . | . | . | .
CC(C)C#Cc1ccc([C@H]2[C@@H](CO)N3CCCCN(S(=O)(=O)Cc4ccccc4)C[C@H]23)cc1 | -66 | 8 | 103* | 105* | 73 | 58* | 105*
OC[C@H]1[C@H](c2ccc(C#Cc3cccnc3)cc2)[C@@H]2CN(Cc3ccccc3F)CCCCN12 | -71 | 1 | 112* | 111* | 52 | 28 | 103*
CC(C)CC#Cc1ccc2c(c1)O[C@H](CN(C)Cc1ccccn1)[C@H](C)CN([C@H](C)CO)S2(=O)=O | -64 | . | 115* | 106* | 56 | 12 | 107*
C[C@@H]1CCCCO[C@H](CN(C)C(=O)Nc2ccc(C(F)(F)F)cc2)[C@@H](C)CN([C@H](C)CO)C(=O)c2cc(NS(=O)(=O)c3ccc(Cl)cc3)ccc2O1 | -57 | -5 | 104* | 99* | 58 | 7 | 22
Cc1ccc(-c2ccc3c(c2)O[C@H](CN(C)C(=O)Nc2ccc(F)cc2)[C@@H](C)CN([C@@H](C)CO)S3(=O)=O)cc1 | -13 | 6 | 114* | 103* | 92 | 40* | 96*
O=C(C1CCOCC1)N1C[C@@H]2N[C@H](C1)C2c1ccc(-c2cccc(F)c2)cc1 (stereo not given in full) | -5 | -7 | . | . | . | . | .
C[C@@H]1CCCCO[C@H](CN(C)S(=O)(=O)c2ccccc2)[C@H](C)CN([C@H](C)CO)C(=O)c2cc(NC(=O)Cc3ccccc3)ccc2O1 | -61 | . | . | . | . | . | .
SMILES | Pf Dd2 growth | C diff growth | T cruzi growth-1 | T cruzi growth-2 | T cruzi growth-3 | 3T3 cytotox | NIH3T3 tox 2
C[C@@H](O)C#Cc1ccc([C@H]2[C@@H](CO)N3CCCCN(C(=O)c4ccc5c(c4)OCO5)C[C@@H]23)cc1 | 21 | -3 | 32 | . | . | . | .
C[C@@H]1CN([C@@H](C)CO)C(=O)Cc2cc(NS(=O)(=O)c3ccccc3)ccc2O[C@H]1CN(C)Cc1ccc(C(=O)Nc2ccccc2N)cc1 | -72 | 5 | 12 | . | . | . | .
CN(C)C(=O)C[C@H]1CC[C@@H]2[C@@H](COc3ccc(NC(=O)C4CCOCC4)cc3C(=O)N2C)O1 | -4 | -3 | -43 | . | . | . | .
CCC(=O)N(C)C[C@H]1Oc2cc(-c3ccccc3C)ccc2S(=O)(=O)N([C@@H](C)CO)C[C@H]1C | 8 | 1 | 22 | . | . | . | .
CNC[C@@H]1Oc2cc(C#Cc3cccc(OC)c3)ccc2S(=O)(=O)N([C@@H](C)CO)C[C@@H]1C | -69 | 14 | . | . | . | . | .
O=C(C1CCC1)N1CCCCN2[C@H](CO)[C@H](c3ccc(C#CC4CCCC4)cc3)[C@H]2C1 | -52 | 48 | 101* | 104* | 95 | 22 | 103*
COc1ccc(CNC(=O)C[C@@H]2CC[C@@H](NC(=O)c3ccc4c(c3)OCO4)[C@H](CO)O2)cc1 | 1 | -2 | -20 | . | . | . | .
CC(C)CC#Cc1ccc2c(c1)O[C@H](CN(C)C(=O)NC(C)C)[C@H](C)CN([C@@H](C)CO)S2(=O)=O | -28 | 0 | 73 | . | . | . | .
C[C@H]1CN([C@@H](C)CO)C(=O)c2cc(C3=CCCCC3)cnc2O[C@H]1CN(C)Cc1cccc(F)c1 | -4 | 12 | 110* | 105* | 6 | 22 | 35*
COc1ccccc1CNC(=O)C[C@@H]1C[C@@H]2c3cc(NC(=O)Cc4ccncc4)ccc3O[C@@H]2[C@H](CO)O1 | -47 | 1 | -45 | . | . | . | .
C[C@H]1CCCCO[C@@H](CN(C)C(=O)NC2CCCCC2)[C@@H](C)CN([C@@H](C)CO)C(=O)c2cc(NC(=O)Nc3ccccc3)ccc2O1 | -71 | -2 | 110* | 111* | 9 | -18 | -4
C[C@H]1CN([C@@H](C)CO)C(=O)c2cccc(NC(=O)c3ccncc3)c2O[C@H]1CN(C)Cc1ccc(C(F)(F)F)cc1 | 4 | 6 | 94 | . | . | . | .
CCCNC(=O)N(C)C[C@@H]1Oc2cc(C#CCC(C)C)ccc2S(=O)(=O)N([C@H](C)CO)C[C@@H]1C | -37 | -3 | 62 | . | . | . | .
COc1cccc(-c2ccc([C@@H]3[C@H]4CN(C(=O)C5CCCCC5)CC(=O)N4[C@H]3CO)cc2)c1 | -68 | 1 | . | . | . | . | .
